KCNQ2 enhance: potentiators of rat KCNQ2 potassium channel; Potassium voltage-gated channel subfamily KQT member 2 (Rattus norvegicus), O88943; CHO-K1 KCNQ2, FluxOR thallium flux fluorescence; stronger effect = higher value; B-score at 10 µM; 0.54% of 310,000 active;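 active = fluorescence ratio B-score at least 3 SD of library B-scores, with initial fluorescence B-score within 3 of them, cut at about 5.3 in these data; same plate scores as AID 2156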;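 note: B-score of peak minus minimum over baseline fluorescence ratio after K+ and Tl+ stimulus; positive B-score means potentiation of KCNQ2 with more thallium influx and brighter signal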
Target sequence (O88943 whole entry, looked up): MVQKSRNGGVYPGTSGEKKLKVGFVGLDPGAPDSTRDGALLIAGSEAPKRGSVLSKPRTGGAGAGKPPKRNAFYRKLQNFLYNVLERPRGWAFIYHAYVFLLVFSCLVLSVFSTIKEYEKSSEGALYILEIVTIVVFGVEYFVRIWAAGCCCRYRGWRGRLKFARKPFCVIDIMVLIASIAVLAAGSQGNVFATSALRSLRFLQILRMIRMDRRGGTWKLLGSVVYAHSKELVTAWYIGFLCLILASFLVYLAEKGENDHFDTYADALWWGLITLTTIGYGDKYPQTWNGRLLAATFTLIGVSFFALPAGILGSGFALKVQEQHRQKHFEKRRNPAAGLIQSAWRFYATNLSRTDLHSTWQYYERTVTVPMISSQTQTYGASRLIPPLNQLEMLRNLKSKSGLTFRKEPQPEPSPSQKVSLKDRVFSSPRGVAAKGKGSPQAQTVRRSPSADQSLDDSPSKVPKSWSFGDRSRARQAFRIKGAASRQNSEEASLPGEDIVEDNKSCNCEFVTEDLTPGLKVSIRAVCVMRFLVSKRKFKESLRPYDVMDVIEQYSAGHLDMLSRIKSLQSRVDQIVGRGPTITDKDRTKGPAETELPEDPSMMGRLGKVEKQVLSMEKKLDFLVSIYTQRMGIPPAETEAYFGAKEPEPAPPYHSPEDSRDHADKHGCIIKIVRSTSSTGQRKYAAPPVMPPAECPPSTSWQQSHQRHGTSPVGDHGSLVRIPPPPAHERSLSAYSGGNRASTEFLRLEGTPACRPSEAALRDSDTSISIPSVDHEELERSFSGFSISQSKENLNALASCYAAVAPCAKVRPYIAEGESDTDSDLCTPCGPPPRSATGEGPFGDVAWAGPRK
KCNQ2 inh: rat KCNQ2 potassium channel inhibitors, primary screen, cell-based, CHO-K1, FluxOR thallium flux, B-score. Potassium voltage-gated channel subfamily KQT member 2 (Rattus norvegicus), O88943. 20 min; stronger effect = lower value. B-score at 10 µM. 1.1% of 310,000 active;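 active = fluorescence ratio B-score at most minus 3 library SDs, with starting brightness B-score within 2 library SDs, cut at about -5.5 in these data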
KCNQ2 inh conf: rat KCNQ2 potassium channel inhibitors, confirmation, cell-based, thallium flux; activity change, negative = inhibition, % at 10 µM; KCNQ2-expressing cells, inhibition; stronger effect = lower value; 57% of 1,000 active; shares compounds with KCNQ2 inh;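 note: 0% = vehicle wells and values are ratio percent relative to vehicle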
KCNQ1 spec: human KCNQ1 channel inhibition, counter-screen for KCNQ2 inhibitor project, cell-based, FluxOR thallium flux. AID 493026, 2011. KCNQ1-expressing cells, FluxOR thallium flux fluorescence; stronger effect = lower value. 15% of 1,000 active. shares compounds with KCNQ2 inh. activity change, negative = inhibition, % at 10 µM;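 active = activity change at least 3 SD of negative controls below their mean in both duplicate wells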;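 note: CHO cells stably transfected with KCNQ1 and depolarized by potassium stimulus; peak minus minimum fluorescence over baseline after thallium addition; 0% = vehicle negative control and -100% = blank without thallium stimulus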
CHO Tl ctr: thallium flux change in parental CHO cells, counter-screen for KCNQ2 inhibitor project; stronger effect = lower value; shares compounds with KCNQ2 inh; activity change, % at 10 µM; AID 493029, 2011; 14% of 1,000 active;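 note: 0% = vehicle negative controls with stimulus buffer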
KCNQ2 patch conf: rat KCNQ2 channel inhibitors, confirmation, cell-based, automated patch clamp, single concentration | KCNQ2-expressing cells, automated patch clamp current | calls only at 10 µM | 49% of 550 active | shares compounds with KCNQ2 inh
Starred values were filed as active, the others as inactive; i = inactive; . = no result given; + = active, no number. An excerpt weighted towards active compounds, which were near 1.6% of everything screened. Unless noted, the rule behind the calls is not given here.

SMILES	KCNQ2 enhance	KCNQ2 inh	KCNQ2 inh conf	KCNQ1 spec	CHO Tl ctr	others
Cc1cccc(N2C(=O)c3ccc(C(=O)Nc4ccccn4)cc3C2=O)c1	0.05	i	.	.	.
O=C(NNC(=O)c1cc(-c2ccncc2)nc2ccccc12)Nc1ccc(F)cc1	1.77	i	.	.	.
O=C(NC1CCN(Cc2ccccc2)CC1)c1ccccc1OCc1ccccc1	.	i	.	.	.
CCN(CC(=O)Nc1ccc(C)c(S(=O)(=O)N2CCOCC2)c1)Cc1ccccc1	0.08	i	.	.	.
Cc1ccn2c(/C=N/OCc3ccc(F)cc3)c(-c3ccc(Cl)cc3)nc2c1	-8.97	-8.97*	-26.5%*	i	i	KCNQ2 patch conf=+
COc1ccc(C)cc1S(=O)(=O)N(CC(=O)NC1CCCC1)c1ccc(F)cc1	.	i	.	.	.
COc1ccc(NC(=O)C(=O)NCCC2CCCCN2S(=O)(=O)c2ccccc2)cc1 (configuration not stated)	.	i	.	.	.
CC(CNC(=O)CCn1ccc2cc(S(=O)(=O)N3CCCC3)ccc21)c1ccccc1 (configuration not stated)	0.76	i	.	.	.
CC(C)(C)n1nnnc1C(c1cccs1)N(Cc1ccc(Cl)cc1)CC1CCCO1 (configuration not stated)	-9.93	-9.93*	i	i	i
Cc1sc2ncn(CC(=O)NCCCC(=O)N3CCCCC3)c(=O)c2c1C	.	i	.	.	.
O=C(/C=C/c1ccccc1Br)c1ccc2c(c1)OCO2	-6.85	-6.85*	i	i	i
O=C(Nc1cccc(-c2csc(Nc3cccc(C(F)(F)F)c3)n2)c1)c1ccccc1	1.29	i	.	.	.
Cc1ccc(C)c(S(=O)(=O)N2CCN(C(=O)CSc3ccccc3)CC2)c1	0.25	i	.	.	.
Cc1cccc(-c2cc(C(=O)Nc3cccnc3)c3ccccc3n2)c1	-8.01	-8.01*	-47.0%*	-48.5%*	-46.5%*	KCNQ2 patch conf=+
COc1ccc(CN(C(=O)CSc2nnc(-c3ccc(F)cc3)o2)c2ccc(F)cc2)cc1	.	i	.	.	.
COC(=O)Cc1c[nH]c2cccc(OCC(O)CN(Cc3ccc([N+](=O)[O-])cc3)C(C)(C)C)c12 (configuration not stated)	-8.54	-8.54*	-20.0%*	i	i	KCNQ2 patch conf=+
Cc1c(NS(=O)(=O)c2cc(C(=O)OCC(=O)N3CCC(C)CC3)ccc2Cl)c(=O)n(-c2ccccc2)n1C	0.01	i	.	.	.
CCOC(=O)c1cnc2c(OC)cccc2c1N1CCN(c2ccccc2OC)CC1	-12.1	-12.1*	-29.5%*	i	i	KCNQ2 patch conf=i
CN(c1ccccc1C(=O)NCc1ccccc1Cl)S(=O)(=O)c1ccccc1	-10.1	-10.1*	i	i	i
Cc1cc(=O)oc2c(C)c(OCC(=O)N3CCN(c4cccc(Cl)c4)CC3)ccc12	0.94	i	.	.	.
CN1CCN(C(CC(=O)Nc2cccc(O)c2)C(=O)O)CC1 (configuration not stated)	0.86	i	.	.	.
O=[N+]([O-])c1cc(Cl)ccc1N1CCCCC1	0.75	i	.	.	.
CC(C)OC(=O)/C(=C/c1ccc2c(c1)c1ccccc1n2C)NC(=O)c1ccccc1	.	i	.	.	.
Cc1cnc(C(=O)OC(C)C(=O)Nc2ccc3c(c2)OCCO3)cn1 (configuration not stated)	.	i	.	.	.
CCC(C)(C)n1nnnc1C(c1ccc(C)cc1)N(Cc1ccco1)Cc1cccs1 (configuration not stated)	-9.93	-9.93*	i	i	i
SMILES	KCNQ2 enhance	KCNQ2 inh	KCNQ2 inh conf	KCNQ1 spec	CHO Tl ctr	others
Cc1ccc(S(=O)(=O)N(CC(=O)NCC2CCCO2)Cc2ccc(F)cc2)cc1 (configuration not stated)	.	i	.	.	.
c1cc2c(cc1C1CCCCC1)c1c3n2CCCNC3CCC1 (configuration not stated)	-11.8	-11.8*	-34.0%*	i	i	KCNQ2 patch conf=i
O=C(O)Cn1c(=O)c2c3c(sc2n(Cc2ccccc2)c1=O)CCCC3	.	i	.	.	.
O=C(NCC(c1ccco1)N1CCc2ccccc21)C(=O)Nc1ccccc1F (configuration not stated)	.	i	.	.	.
CCOc1ccc(S(=O)(=O)N2CCC(C(=O)N3CCN(Cc4ccccc4)CC3)CC2)cc1	0.77	i	.	.	.
COc1ccccc1Nc1nc(N)nc(CN2CCN(c3ccccc3F)CC2)n1	2.98	i	.	.	.
COc1ccccc1C1CCN(Cc2ccc(Cl)c(Cl)c2)CC1	.	i	.	.	.
COP(=O)(c1ccc(N(C)C)cc1)C(O)c1ccccc1 (configuration not stated)	.	i	.	.	.
CC(C)(C)c1ccc(CN(Cc2ccco2)Cc2nnnn2C2CCCC2)cc1	-12.4	-12.4*	-24.0%*	i	i	KCNQ2 patch conf=i
CCn1c(COc2cccc3ccccc23)nnc1SCC(=O)OC1CCCCC1	-8.55	-8.55*	i	i	i
O=C(COC(=O)CCc1ccccc1)NC(c1ccccc1)c1ccccc1	.	i	.	.	.
CN(C)c1nc(NCc2ccccc2)nc(N/N=C/c2ccc(Cl)cc2Cl)n1	-8.81	-8.81*	i	i	i
Cc1c(O)nc(SCC(=O)Nc2nccs2)n(-c2ccccc2F)c1=O	.	i	.	.	.
CC(C)CN(C)Cc1c(C(=O)N2CCc3ccccc3C2)nc2ccc(Cl)cn12	-8.66	-8.66*	-32.5%*	-38.0%*	-25.0%*	KCNQ2 patch conf=+
Cc1ccc(NC(=O)N2CCCC2C(=O)NCC2CCCCC2)cc1 (configuration not stated)	0.47	i	.	.	.
Cc1ccc(C)c(-c2cc(C(=O)Nc3cccc(C(=O)O)c3)c3ccccc3n2)c1	.	i	.	.	.
O=C(CCCCCN1C(=O)c2ccccc2C1=O)Nc1ccc(C(=O)O)cc1	0.08	i	.	.	.
Cc1ccc(C2/C(=C(/O)c3ccc(Br)cc3)C(=O)C(=O)N2Cc2ccco2)o1 (configuration not stated)	.	i	.	.	.
CCN1/C(=C/C=C/c2sc3ccccc3[n+]2CC)Sc2ccccc21	-6.89	-6.89*	i	i	i
Cc1ccc(OCc2nnc(SC(C)C(=O)O)n2-c2ccccc2)cc1 (configuration not stated)	0.48	i	.	.	.
O=C(COc1ccccc1)NCCSCc1ccccc1Cl	.	i	.	.	.
COc1ccc(COC(=O)C2=C(C)NC(=O)NC2c2ccc(F)cc2)cc1 (configuration not stated)	1.61	i	.	.	.
COc1ccccc1NC(=O)c1cc(C)oc1C	.	i	.	.	.
Cc1ccc(C(C)C)c(OCCNC(=S)Nc2cccc3ccccc23)c1	-6.66	-6.66*	i	i	i

Compound activity deposited in PubChem by Johns Hopkins Ion Channel Center.
